“And” between values parts separate entries of the source, which are not always exact repeats. Equal entries are not always repeated. The source made the active and inactive calls. Rule for the calls: active = hit-call score of the fitted dose curve at least 0.9, where 1 is the maximum; inactive = score below 0.9.

Results on 40 compounds are retold here after PubChem BioAssay (EPA / NIEHS).

The experiment in a line: ATG_EGR_CIS: Attagene CIS-FACTORIAL HepG2 Assay for human Early Growth Response 1 (EGR1) (AID 2282938). To be noted: HepG2 Attagene CIS-FACTORIAL EGR reporter mRNA; actives raise or lower the signal. How it is done:
ATG_CIS is a cell-based, multiplexed-readout assay that uses HepG2, a human liver cell line, with measurements taken at 24 hours after chemical dosing in a 24-well plate.ATG_EGR_CIS is one of 52 assay component(s) measured or calculated from the ATG_CIS assay. It is designed to make measurements of mRNA induction, a form of inducible reporter, as detected with fluorescence intensity signals by Reverse transcription polymerase chain reaction (RT-PCR) and Capillary electrophoresis technology.Data from the assay component ATG_EGR_CIS was analyzed into 1 assay endpoint. This assay endpoint, ATG_EGR_CIS, was analyzed with bidirectional fitting relative to DMSO as the negative control and baseline of activity. Using a type of inducible reporter, measures of mRNA for gain or loss-of-signal activity can be used to understand the reporter gene at the transcription factor-level as they relate to the gene EGR1. Furthermore, this assay endpoint can be referred to as a primary readout, because this assay has produced multiple assay endpoints where this one serves a reporter gene function. To generalize the intended target to other relatable targets, this assay endpoint is annotated to the dna binding intended target family, where the subfamily is zinc finger.
Human liver HepG2 cells are transiently transfected with multiple reporter transcription units (MRTUs) in 6-well plates using FuGene 6 reagent (Roche; 3 ml FuGene/1 mg DNA). The MRTU constructs are regulated by a cis-regulating element (promoter). […] A major difference between the CIS and TRANS system is that in CIS activities of endogenous TFs are measured, whereas the TRANS assay evaluates changes in activities of exogenous, chimeric NR-Gal4 proteins. […] At the end of 24 hour incubation, total RNA was isolated using TriZol reagent (Invitrogen). The isolated RNA is then reverse-transcribed using oligo(dT) primer and Mo-MLV reverse transcriptase (Invitrogen) with DNAse I (Ambion) treatment for 30 min. The one-tenth of the produced cDNA was amplified by PCR using Taq DNA polymerase (Invitrogen) and two reporter sequence-specific primers. The PCR products were fluorescently labeled by primer extension with 6-arboxyfluorescein (6-FAM) 5'-labeled reporter sequence-specific primer (2 min at 95 C, 20 s at 68 C and 10 min at 72 C) and these products were digested with 5U of HpaI (New England Biolabs) for 2h at 37 C. The fragments were purified using Qiaquick PCR columns (Qiagen), analyzed on an ABI 3130xL genetic analyzer (Applied Biosystems) with peak positions identified by using a set of X-rhodamine (ROX)-labeled MapMarker1000 molecular weight standards (BioVentures). The raw capillary electrophoresis data was processed using Attagraph software (Attagene).
Take `Nc1cc(Cl)c(N)c(Cl)c1`: the compound was classed as inactive.
The same measure, in the same setting: in the case of `CCc1c(Br)c(Br)c(Br)c(Br)c1Br` it was “inactive”.
Same read-out and setting: in the case of `CCO[Si](CCC(F)(F)C(F)(F)C(F)(F)C(F)(F)C(F)(F)C(F)(F)F)(OCC)OCC` it was “inactive”; in that of `CCN(Cc1cccc(S(=O)(=O)O)c1)c1ccc(C(=C2C=CC(=[N+](CC)Cc3cccc(S(=O)(=O)O)c3)C=C2)c2ccc(O)cc2S(=O)(=O)[O-])cc1`, “inactive”.
The same measure, in the same setting: under `FC(F)(I)C(F)(F)C(F)(F)C(F)(F)I` stands “inactive”; under `OCCCC(F)(F)C(F)(F)C(F)(F)F`, “inactive”; under `O=S(=O)(OCCOC(F)(F)F)C(F)(F)F`, “inactive”.
`CCCCCCCCC(F)(F)C(F)(F)C(F)(F)C(F)(F)C(F)(F)C(F)(F)F`: the compound was called inactive.
On the same count and under the same terms, in the case of `O=C(O)C(F)(OC(F)(F)C(F)(OC(F)(F)C(F)(OC(F)(F)C(F)(F)C(F)(F)F)C(F)(F)F)C(F)(F)F)C(F)(F)F` (stereo not given) it was “inactive”.
For the compound `COC(=O)C1CCC(C(=O)OC)CC1` (stereo not given), the compound was called inactive.
`CC(CCl)OP(=O)(OC(C)CCl)OC(C)CCl` (stereo not given): the outcome was inactive.
For the compound `Cc1cc(C)cc(O)c1`, the compound was called inactive.
The same measure, in the same setting: under `O=C(O)C=C(C(F)(F)F)C(F)(F)F` stands “inactive”; under `FC(F)(F)C(F)(F)CNCC(F)(F)C(F)(F)F`, “inactive”.
In the case of `[Co]`, the result was inactive.
Consider `FC(F)(F)C(F)(F)C(F)(F)C(F)(F)C(F)(F)C(F)(F)C(F)(F)C(F)(F)CCS`, for which the outcome was inactive.
On the same count and under the same terms, under `CCCCNc1ccccc1` stands “inactive”; under `CCCCOc1ccc(N)cc1`, “inactive”.
For `Nc1ccc(Oc2cccc(Oc3ccc(N)cc3)c2)cc1`, the AC50 was 26.2 µM (active).
As for `NC(=O)C(F)(F)C(F)(F)C(F)(F)C(F)(F)F`, the compound was classed as inactive.
On the same count and under the same terms, under `N=C(N)C(F)(F)C(F)(F)C(F)(F)C(F)(F)C(F)(F)C(F)(F)C(F)(F)F` stands “inactive”; under `CCCCCCCCCCCCCCCC[N+](C)(C)Cc1ccccc1`, “inactive”.
Consider `O[Si](c1ccccc1)(c1ccccc1)c1ccccc1`, for which the call was inactive.
`OCC(F)(F)C(F)(F)C(F)(F)F`: the outcome was inactive.
On to `CCCCCCOC(=O)c1ccccc1O`, for which the result was inactive.
Still for that read-out and setting: in the case of `FC(F)(F)C(F)(F)C(F)(F)C(F)(F)C(F)(F)C(F)(F)C(F)(F)Br` it was “inactive”.
With `O=C(O)C(F)(F)C(F)(F)C(F)(F)C(F)(F)C(F)(F)C(F)(F)C(F)(F)C(F)(F)Cl`, the AC50 was 50 µM (active) and 64.8 µM (active).
Turning to `O=P(O)(O)OCCC(F)(F)C(F)(F)C(F)(F)C(F)(F)C(F)(F)C(F)(F)F`, the compound was called inactive.
Still for that read-out and setting: under `C=CC/C=C/C/C=C/C/C=C/C` stands “inactive”.
`COC(=O)CCC(F)(F)C(F)(F)C(F)(F)C(F)(F)F`: the compound was called inactive.
Regarding `CN(C)Cc1ccccc1O`, the compound was classed as inactive.
Still for that read-out and setting: in the case of `OCC(F)(F)C(F)(F)C(F)(F)C(F)(F)C(F)(F)C(F)F` it was “inactive”.
On the same count and under the same terms, in the case of `CCCCCCOC(=O)c1ccccc1` it was “inactive”; in that of `CCCCCCCOC(=O)c1ccccc1C(=O)OCCCCCCC`, “inactive”; in that of `FC1CC(F)(F)C(F)(F)C1(F)F` (stereo not given), “inactive”.
Same read-out and setting: in the case of `FC(F)(F)C(F)(F)C(F)(F)C(F)(F)C(F)(F)C(F)(F)CCS` it was “inactive”; in that of `C(=C(c1ccccc1)c1ccccc1)c1ccccc1`, “inactive”; in that of `CCCCCCS`, “inactive”.
Take `CS(C)(=O)=O`: the compound was classed as inactive.
Regarding `Oc1ccc(Nc2ccccc2)cc1`, the outcome was inactive.

What is called AC50 is the concentration at which the activity in the assay is half-maximal.
